Results as given in PubChem BioAssay (NCATS).
Results filed as inconclusive are left out. Where a call stands in place of a potency, no number is given. Active and inactive are the calls of the source. Calls follow the shape of the dose curve; as a rule, active = well fitted curve in the direction sought with a large enough effect; inconclusive = small, poorly fitted or top-dose-only effect, or another doubt; inactive = no such curve, though single readings can be large; an effect the other way counts as inactive or inconclusive.

What was measured:
[1] = Quantitative High-Throughput drug screen in 47 multiple myeloma cell lines against the NCATS MIPE library collection: KHM11_PLB cell viability assay (AID 1918962); also: nearly all actives have a fitted effect of over 35% in size
Summary of the method: (§1)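 Luminescent ATP measurement with CellTiter-Glo gives viability, scaled between DMSO-only wells (100%) and media-only wells (0%). Cells, 500 per well, faced library compounds for 48 hours at 37C.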

[2] = Quantitative High-Throughput drug screen in 47 multiple myeloma cell lines against the NCATS MIPE library collection: JIM3_ECACC cell viability assay (AID 1918963; also: nearly all actives have a fitted effect of over 35% in size)
Summary of the method: as §1

[3] = Quantitative High-Throughput drug screen in 47 multiple myeloma cell lines against the NCATS MIPE library collection: JIM1_ECACC cell viability assay (AID 1918964)
Summary of the method: (§2)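 Relative luminescence from CellTiter-Glo served as the viability signal, referenced to DMSO-treated (100%) and cell-free medium (0%) controls. Treatment lasted 48 hours at 37C with 500 cells per well.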

[4] = Quantitative High-Throughput drug screen in 47 multiple myeloma cell lines against the NCATS MIPE library collection: INA6_PLB cell viability assay (AID 1918965; also: nearly all actives have a fitted effect of over 55% in size)
Summary of the method: (§3)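 Steps: seed 500 cells per well; pin-transfer MIPE 4.0 library; incubate 48 h at 37C, 5% CO2, humidified; add CellTiter-Glo, 5 min room temperature; read luminescence.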

[5] = Quantitative High-Throughput drug screen in 47 multiple myeloma cell lines against the NCATS MIPE library collection: JJN3_DSMZ cell viability assay (AID 1918966; also: nearly all actives have a fitted effect of over 50% in size)
Summary of the method: as §2

[6] = Quantitative High-Throughput drug screen in 47 multiple myeloma cell lines against the NCATS MIPE library collection: H1112_PLB cell viability assay (AID 1918967; also: nearly all actives have a fitted effect of over 30% in size)
Summary of the method: as §2

[7] = Quantitative High-Throughput drug screen in 47 multiple myeloma cell lines against the NCATS MIPE library collection: KMS12BM_JCRB cell viability assay (AID 1918971); also: nearly all actives have a fitted effect of over 35% in size
Summary of the method: as §1

[8] = Quantitative High-Throughput drug screen in 47 multiple myeloma cell lines against the NCATS MIPE library collection: KMS12PE_JCRB cell viability assay (AID 1918972); also: nearly all actives have a fitted effect of over 30% in size; as to viability: series mostly up to about 46 µM
Summary of the method: as §3

[9] = Quantitative High-Throughput drug screen in 47 multiple myeloma cell lines against the NCATS MIPE library collection: Karpas25_ECACC cell viability assay (AID 1918968; also: nearly all actives have a fitted effect of over 35% in size)
Summary of the method: as §2

[10] = Quantitative High-Throughput drug screen in 47 multiple myeloma cell lines against the NCATS MIPE library collection: KMS27_JCRB cell viability assay (AID 1918970); also: nearly all actives have a fitted effect of over 30% in size
Summary of the method: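 KMS27_JCRB myeloma cells, 500 per well, exposed 48 h at 37 C, 5% CO2 to MIPE 4.0 compounds. Viability from ATP by CellTiter-Glo luminescence, normalized to DMSO (100%) and medium-only (0%) wells.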
Potency is read from the fitted curve at half-maximal effect.

Row | Structure (SMILES) | Potency [1] | Potency [2] | Potency [3] | Potency [4] | Potency [5] | Potency [6] | Potency [7] | Potency [8] | Potency [9] | Potency [10]
1 | NC1(c2ccc(-c3nc4ccn5c(=O)[nH]nc5c4cc3-c3ccccc3)cc2)CCC1 | 5.9 µM (active) | 0.662 µM (active) | 1.48 µM (active) | 11.8 µM (active) | 5.26 µM (active) | 0.0833 µM (active) | 23.5 µM (active) | 0.296 µM (active) |  | 
2 | O[C@@H](CNC[C@H](O)[C@H]1CCc2cc(F)ccc2O1)[C@@H]1CCc2cc(F)ccc2O1 | 26.4 µM (active) | 23.5 µM (active) |  | 20.9 µM (active) |  | 29.6 µM (active) | 23.5 µM (active) | 14.8 µM (active) |  | 
3 | Cn1nnc2c(C(N)=O)ncn2c1=O | inactive | inactive | inactive |  | inactive | inactive |  | inactive | inactive | inactive
4 | O=C(O)c1cccnc1 | 18.7 µM (active) | inactive |  | inactive |  | inactive |  | inactive |  | 
5 | CCc1cc(C(N)=S)ccn1 | inactive | inactive | inactive |  |  | inactive | inactive | inactive | inactive | inactive
6 | Cc1cc(NS(=O)(=O)c2ccc(N)cc2)no1 | inactive | inactive | inactive | inactive |  | inactive | inactive | inactive | inactive | inactive
7 | Cn1c(=O)c2c(ncn2CC(O)CO)n(C)c1=O (configuration not stated) | inactive | inactive | inactive | inactive |  | inactive | inactive | inactive | inactive | inactive
8 | Cc1cccc(N(C)C(=S)Oc2ccc3ccccc3c2)c1 | inactive | inactive |  | inactive | inactive | inactive | inactive |  |  | 
9 | CC(C)C[C@H](NC(=O)[C@H](CCc1ccccc1)NC(=O)CN1CCOCC1)C(=O)N[C@@H](Cc1ccccc1)C(=O)N[C@@H](CC(C)C)C(=O)[C@@]1(C)CO1 | 0.001 µM (active) | 0.0235 µM (active) | 0.0074 µM (active) | 0.001 µM (active) | 0.0074 µM (active) |  | 0.0053 µM (active) | 0.001 µM (active) | 0.001 µM (active) | 0.001 µM (active)
10 | CNCC[C@H](Oc1cccc2ccccc12)c1cccs1 | 5.26 µM (active) | 5.26 µM (active) |  | 7.43 µM (active) |  | 2.35 µM (active) | 18.7 µM (active) |  | 2.96 µM (active) | 23.5 µM (active)
11 | COc1cc([C@@H]2c3cc4c(cc3[C@H](O)[C@H]3COC(=O)[C@H]23)OCO4)cc(OC)c1OC | inactive | inactive | inactive | inactive | inactive |  |  | inactive | inactive | inactive
12 | N[C@@H](C(=O)N[C@@H]1C(=O)N2C(C(=O)O)=C(Cl)CS[C@H]12)c1ccccc1 | inactive | inactive | inactive | inactive | inactive | inactive |  | inactive |  | inactive
13 | CC(C)(C)NC(=O)[C@H]1CC[C@H]2[C@@H]3CC[C@H]4NC(=O)C=C[C@]4(C)[C@H]3CC[C@]12C | 1.18 µM (active) | 4.18 µM (active) | inactive | 0.833 µM (active) |  | 1.18 µM (active) | inactive | 20.9 µM (active) |  | 
14 | CCCc1nc(C)c2c(=O)[nH]c(-c3cc(S(=O)(=O)N4CCN(CC)CC4)ccc3OCC)nn12 | 9.35 µM (active) | 9.35 µM (active) | 5.26 µM (active) | 4.18 µM (active) | 4.18 µM (active) | 10.5 µM (active) | 5.26 µM (active) | 2.96 µM (active) | 5.26 µM (active) | 4.69 µM (active)
15 | CC(=O)CC(c1ccccc1)c1c(O)c2ccccc2oc1=O (configuration not stated) | inactive | inactive |  | inactive |  | inactive |  | inactive |  | inactive
16 | COC(c1ccccc1)(c1ccccc1)[C@H](Oc1nc(C)cc(C)n1)C(=O)O | inactive | inactive | inactive |  |  | inactive |  | inactive | inactive | inactive
17 | COc1ncnc(NS(=O)(=O)c2ccc(N)cc2)c1OC | inactive | inactive |  | inactive |  | inactive | inactive | inactive |  | inactive
18 | CNC(=O)c1cc(Oc2ccc(NC(=O)Nc3ccc(Cl)c(C(F)(F)F)c3)cc2)ccn1 | 11.8 µM (active) | 10.5 µM (active) |  | 13.2 µM (active) | 23.5 µM (active) | 9.35 µM (active) |  | 3.72 µM (active) | 6.62 µM (active) | 3.32 µM (active)
19 | CC(C)(C)C(=O)OCOP(=O)(COCCn1cnc2c(N)ncnc21)OCOC(=O)C(C)(C)C | 0.935 µM (active) | 2.64 µM (active) | 2.64 µM (active) | 0.743 µM (active) | 0.526 µM (active) | 3.72 µM (active) | 0.935 µM (active) |  |  | 0.469 µM (active)
20 | NC(N)=NC(N)=NCCc1ccccc1 | 16.6 µM (active) | 4.69 µM (active) |  | 20.9 µM (active) |  |  | 10.5 µM (active) |  | 5.26 µM (active) | 
21 | COc1c(N2CCNC(C)C2)c(F)cc2c(=O)c(C(=O)O)cn(C3CC3)c12 (configuration not stated) | inactive | inactive |  |  | inactive | inactive |  | inactive | inactive | inactive

Row | Structure (SMILES) | Potency [1] | Potency [2] | Potency [3] | Potency [4] | Potency [5] | Potency [6] | Potency [7] | Potency [8] | Potency [9] | Potency [10]
22 | O=NN(CCCl)C(=O)NC1CCCCC1 | inactive | inactive | inactive |  |  | inactive | inactive | inactive |  | inactive
23 | CNC1CCCN(c2c(F)cc3c(=O)c(C(=O)O)cn(C4CC4)c3c2OC)C1 (configuration not stated) | inactive | inactive | inactive |  |  |  | inactive |  | 9.35 µM (active) | 0.0209 µM (active)
24 | CC(=O)Oc1ccccc1C(=O)Nc1ncc([N+](=O)[O-])s1 | 21.5 µM (active) | 17.1 µM (active) | 27 µM (active) | 17.1 µM (active) | 30.3 µM (active) | 21.5 µM (active) | 24.1 µM (active) | 24.1 µM (active) |  | 12.1 µM (active)
25 | COc1ccccc1OCC(O)COC(N)=O (configuration not stated) | inactive | inactive | inactive | inactive |  | inactive | inactive | inactive |  | inactive
26 | CCOCC(O)COc1ccc(NC(=O)CC[S+](C)C)cc1 (configuration not stated) | inactive | inactive |  |  | inactive | inactive | inactive |  | inactive | inactive
27 | CO[C@@]12[C@H](COC(N)=O)C3=C(C(=O)C(C)=C(N)C3=O)N1C[C@@H]1N[C@@H]12 | 33.2 µM (active) | 26.4 µM (active) |  | 20.9 µM (active) | 26.4 µM (active) | 23.5 µM (active) | 23.5 µM (active) |  |  | 
28 | C[C@@H]1C[C@H]2[C@@H]3CCC4=CC(=O)C=C[C@]4(C)[C@@]3(Cl)[C@@H](O)C[C@]2(C)[C@@]1(OC(=O)c1ccco1)C(=O)CCl | 9.35 µM (active) | 9.35 µM (active) | 7.43 µM (active) | 2.96 µM (active) | 2.35 µM (active) | 5.26 µM (active) | 18.7 µM (active) | 4.69 µM (active) |  | 10.5 µM (active)
29 | CCn1cc(C(=O)O)c(=O)c2cc(F)c(N3CCNCC3)cc21 | inactive | inactive | inactive | inactive |  | inactive |  |  | inactive | inactive
30 | CN(CCOc1ccc(CC2SC(=O)NC2=O)cc1)c1ccccn1 (configuration not stated) | inactive | inactive |  | inactive |  | inactive |  | inactive |  | inactive
31 | Cc1ccc(S(=O)(=O)N[C@@H](Cc2ccccc2)C(=O)CCl)cc1 | 16.6 µM (active) | 13.2 µM (active) |  | 5.9 µM (active) | 18.7 µM (active) | 16.6 µM (active) | 18.7 µM (active) | 16.6 µM (active) | 9.35 µM (active) | 13.2 µM (active)
32 | O=C(O)c1cc(=O)[nH]c(=O)[nH]1 | inactive | inactive |  | inactive |  | inactive |  | inactive | inactive | inactive
33 | CN(C)CCc1c[nH]c2ccc(CS(=O)(=O)N3CCCC3)cc12 | 16.6 µM (active) | inactive | inactive | 0.0074 µM (active) | inactive | inactive | inactive |  |  | 23.5 µM (active)
34 | CC(C)C1CCC(C(=O)N[C@H](Cc2ccccc2)C(=O)O)CC1 (some centres not stated) | inactive | inactive | inactive |  |  | inactive |  | inactive |  | inactive
35 | Cc1oc(=O)oc1CN1CCN(c2cc3c(cc2F)c(=O)c(C(=O)O)c2n3C(C)S2)CC1 (configuration not stated) | inactive | inactive | inactive |  | 14.8 µM (active) | inactive | 13.2 µM (active) | inactive |  | inactive
36 | CCOC(=O)[C@H](CCc1ccccc1)N[C@H]1CCc2ccccc2N(CC(=O)O)C1=O | 37.2 µM (active) | 20.9 µM (active) | 9.35 µM (active) | 14.8 µM (active) | 23.5 µM (active) | 23.5 µM (active) | 29.6 µM (active) | 8.33 µM (active) |  | 9.35 µM (active)
37 | CNNCc1ccc(C(=O)NC(C)C)cc1 | inactive |  | inactive |  | inactive | inactive | 4.69 µM (active) | inactive | 5.26 µM (active) | inactive
38 | Nc1nc(=S)c2[nH]cnc2[nH]1 | 4.18 µM (active) |  |  | 0.469 µM (active) | 4.69 µM (active) | 14.8 µM (active) | 5.9 µM (active) |  | 1.48 µM (active) | inactive
39 | COCCCOc1cc(C[C@@H](C[C@H](N)[C@@H](O)C[C@H](C(=O)NCC(C)(C)C(N)=O)C(C)C)C(C)C)ccc1OC | inactive |  |  |  |  |  |  | inactive |  | 
40 | C1CCC(C(CC2CCCCN2)C2CCCCC2)CC1 (configuration not stated) | 11.8 µM (active) |  | 20.9 µM (active) | 9.35 µM (active) | 20.9 µM (active) | 23.5 µM (active) | 9.35 µM (active) | 8.33 µM (active) |  | 10.5 µM (active)
41 | COc1ccc2cc3[n+](cc2c1OC)CCc1cc2c(cc1-3)OCO2 | 8.33 µM (active) |  | 16.6 µM (active) | 6.62 µM (active) | 11.8 µM (active) | 14.8 µM (active) | 6.62 µM (active) | 16.6 µM (active) | 2.64 µM (active) | 16.6 µM (active)
